# Laboratory results as given in article PMC7862700, “An all-to-all approach to the identification of sequence-specific readers for epigenetic DNA modifications on cytosine”.
# How the values were obtained:
# Assay in all cases: DAPPL (digital affinity profiling via proximity ligation, sequencing); 10 mM Tris-HCl pH 7.5, 50 mM NaCl, 1 mM DTT, 4% glycerol, room temperature, 30 min; GST-TFs on glutathione beads, 16-mer random dsDNA library, 0.1% formaldehyde crosslink after washing; high values mean tight binding
# [1] = molecular target: T1, FEV (Homo sapiens, UniProt Q99581 1-238); conditions: protein: recombinant; tags: N-terminal GST; dsDNA, one strand shown
# T1 sequence: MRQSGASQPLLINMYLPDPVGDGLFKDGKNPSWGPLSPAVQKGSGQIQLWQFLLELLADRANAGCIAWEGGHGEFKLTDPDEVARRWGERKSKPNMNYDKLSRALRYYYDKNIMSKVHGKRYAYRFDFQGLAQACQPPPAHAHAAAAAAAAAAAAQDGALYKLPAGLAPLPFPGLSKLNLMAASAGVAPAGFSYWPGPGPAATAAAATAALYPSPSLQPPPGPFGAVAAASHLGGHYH
# In short: (§1)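 GST fusions of human transcription factors were expressed in yeast and captured with glutathione beads. Once given DNA barcodes and pooled alongside a tag-only sample, they were incubated for 30 min at room temperature with 200 nmole of a random double-stranded 16-mer DNA library in Tris/NaCl/DTT/glycerol buffer, then washed, crosslinked (0.1% formaldehyde), proximity-ligated, PCR-amplified and sequenced on an Illumina NextSeq500. The binding signal of each hexamer is its read frequency for a factor divided by its frequency for the tag-only sample.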
# [2] = molecular target: ETV5 (Homo sapiens, UniProt P41161 1-510); conditions: protein: recombinant; tags: N-terminal GST; dsDNA, one strand shown
# In short: as §1
# [3] = molecular target: HSF1 (Homo sapiens, UniProt Q00613 1-529); conditions: protein: recombinant; tags: N-terminal GST; chain copies: 3; dsDNA, one strand shown
# In short: as §1
# [4] = molecular target: T2, SPIC (Homo sapiens, UniProt Q8N5J4 1-248); conditions: protein: recombinant; tags: N-terminal GST; dsDNA, one strand shown
# T2 sequence: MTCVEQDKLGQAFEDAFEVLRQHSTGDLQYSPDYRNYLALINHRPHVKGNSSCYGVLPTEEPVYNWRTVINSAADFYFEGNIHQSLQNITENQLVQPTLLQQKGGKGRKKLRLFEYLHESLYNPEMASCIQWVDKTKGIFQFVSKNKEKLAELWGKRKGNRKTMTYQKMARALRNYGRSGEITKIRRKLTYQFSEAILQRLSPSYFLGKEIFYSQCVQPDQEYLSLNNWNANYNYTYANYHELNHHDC
# In short: as §1
# [5] = molecular target: ELF4 (Homo sapiens, UniProt Q99607 1-663); conditions: protein: recombinant; tags: N-terminal GST; dsDNA, one strand shown
# In short: as §1
# [6] = molecular target: T3, ELK4 (Homo sapiens, UniProt P28324-2 1-405); conditions: protein: recombinant; tags: N-terminal GST; dsDNA, one strand shown
# T3 sequence: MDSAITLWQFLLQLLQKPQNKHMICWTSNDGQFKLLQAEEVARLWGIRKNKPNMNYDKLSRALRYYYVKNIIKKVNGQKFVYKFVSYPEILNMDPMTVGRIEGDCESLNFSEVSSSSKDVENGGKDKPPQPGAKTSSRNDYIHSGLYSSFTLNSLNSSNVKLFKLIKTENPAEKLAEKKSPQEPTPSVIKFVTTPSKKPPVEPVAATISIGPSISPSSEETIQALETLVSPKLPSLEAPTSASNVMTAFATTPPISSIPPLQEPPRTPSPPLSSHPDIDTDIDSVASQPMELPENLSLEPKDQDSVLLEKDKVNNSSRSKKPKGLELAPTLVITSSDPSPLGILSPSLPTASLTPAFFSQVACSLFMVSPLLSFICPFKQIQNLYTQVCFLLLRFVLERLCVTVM
# In short: as §1
# [7] = molecular target: T4, ETV2 (Homo sapiens, UniProt O00321 1-342); conditions: protein: recombinant; tags: N-terminal GST; dsDNA, one strand shown
# T4 sequence: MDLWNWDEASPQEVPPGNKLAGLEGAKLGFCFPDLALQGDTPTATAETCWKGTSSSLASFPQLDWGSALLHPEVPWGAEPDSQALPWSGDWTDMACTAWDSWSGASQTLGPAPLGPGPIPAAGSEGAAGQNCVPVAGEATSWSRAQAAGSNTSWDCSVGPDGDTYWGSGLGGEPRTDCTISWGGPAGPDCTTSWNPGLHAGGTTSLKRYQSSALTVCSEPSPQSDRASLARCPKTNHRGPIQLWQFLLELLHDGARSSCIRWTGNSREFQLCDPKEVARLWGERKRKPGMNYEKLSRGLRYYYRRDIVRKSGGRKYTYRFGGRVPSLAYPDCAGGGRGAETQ
# In short: as §1
# [8] = molecular target: T5, ELF3 (Homo sapiens, UniProt P78545 1-371); conditions: protein: recombinant; tags: N-terminal GST; dsDNA, one strand shown
# T5 sequence: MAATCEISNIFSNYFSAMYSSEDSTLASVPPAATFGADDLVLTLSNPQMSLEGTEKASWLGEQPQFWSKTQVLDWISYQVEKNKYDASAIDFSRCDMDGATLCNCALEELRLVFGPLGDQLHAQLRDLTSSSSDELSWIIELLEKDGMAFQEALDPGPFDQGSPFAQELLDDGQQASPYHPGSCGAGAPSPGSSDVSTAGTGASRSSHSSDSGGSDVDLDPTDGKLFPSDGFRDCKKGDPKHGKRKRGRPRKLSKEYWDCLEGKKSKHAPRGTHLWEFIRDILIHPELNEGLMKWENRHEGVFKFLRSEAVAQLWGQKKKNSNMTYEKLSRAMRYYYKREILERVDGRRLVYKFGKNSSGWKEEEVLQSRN
# In short: as §1
# [9] = molecular target: CRX (Homo sapiens, UniProt O43186 1-299); conditions: protein: recombinant; tags: N-terminal GST; dsDNA, one strand shown
# In short: as §1
# [10] = molecular target: ETV1 (Homo sapiens, UniProt P50549 1-477); conditions: protein: recombinant; tags: N-terminal GST; dsDNA, one strand shown
# In short: as §1
# Chain of ETV1 (P50549 whole entry): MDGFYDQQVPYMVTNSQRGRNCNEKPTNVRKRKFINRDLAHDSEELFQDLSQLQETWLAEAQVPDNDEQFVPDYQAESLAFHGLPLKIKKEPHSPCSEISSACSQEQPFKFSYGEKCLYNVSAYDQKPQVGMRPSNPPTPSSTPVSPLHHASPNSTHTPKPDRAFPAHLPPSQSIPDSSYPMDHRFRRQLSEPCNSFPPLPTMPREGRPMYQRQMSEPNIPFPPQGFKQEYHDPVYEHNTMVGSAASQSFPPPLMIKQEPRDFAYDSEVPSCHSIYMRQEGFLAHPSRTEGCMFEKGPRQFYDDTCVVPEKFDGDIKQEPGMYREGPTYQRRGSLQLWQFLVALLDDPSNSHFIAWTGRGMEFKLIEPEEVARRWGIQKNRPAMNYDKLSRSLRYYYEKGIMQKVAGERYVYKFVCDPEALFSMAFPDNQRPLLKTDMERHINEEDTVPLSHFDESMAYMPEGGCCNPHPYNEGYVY
# Chain of HSF1 (Q00613 whole entry): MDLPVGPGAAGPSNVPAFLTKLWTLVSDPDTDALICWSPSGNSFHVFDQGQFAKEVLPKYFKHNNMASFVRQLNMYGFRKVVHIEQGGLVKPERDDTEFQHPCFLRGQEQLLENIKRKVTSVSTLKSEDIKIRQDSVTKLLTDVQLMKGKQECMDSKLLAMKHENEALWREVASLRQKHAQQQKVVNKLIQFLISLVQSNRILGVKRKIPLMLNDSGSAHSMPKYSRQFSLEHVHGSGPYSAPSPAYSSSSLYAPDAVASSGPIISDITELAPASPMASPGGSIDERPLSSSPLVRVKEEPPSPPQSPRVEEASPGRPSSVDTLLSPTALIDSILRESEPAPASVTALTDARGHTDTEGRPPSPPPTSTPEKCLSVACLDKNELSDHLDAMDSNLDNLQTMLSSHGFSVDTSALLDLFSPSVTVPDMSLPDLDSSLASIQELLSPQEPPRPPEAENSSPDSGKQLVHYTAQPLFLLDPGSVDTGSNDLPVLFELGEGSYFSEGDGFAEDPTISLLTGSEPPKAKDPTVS
# Chain of CRX (O43186 whole entry): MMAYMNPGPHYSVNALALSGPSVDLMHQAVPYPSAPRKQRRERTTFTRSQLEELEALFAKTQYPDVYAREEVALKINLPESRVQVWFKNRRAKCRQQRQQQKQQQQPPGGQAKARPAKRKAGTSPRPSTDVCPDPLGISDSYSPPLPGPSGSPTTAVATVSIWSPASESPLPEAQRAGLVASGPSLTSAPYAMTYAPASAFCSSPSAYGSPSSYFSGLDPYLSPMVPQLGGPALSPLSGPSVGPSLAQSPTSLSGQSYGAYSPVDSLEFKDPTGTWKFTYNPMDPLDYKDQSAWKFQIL
# Chain of ELF4 (Q99607 whole entry): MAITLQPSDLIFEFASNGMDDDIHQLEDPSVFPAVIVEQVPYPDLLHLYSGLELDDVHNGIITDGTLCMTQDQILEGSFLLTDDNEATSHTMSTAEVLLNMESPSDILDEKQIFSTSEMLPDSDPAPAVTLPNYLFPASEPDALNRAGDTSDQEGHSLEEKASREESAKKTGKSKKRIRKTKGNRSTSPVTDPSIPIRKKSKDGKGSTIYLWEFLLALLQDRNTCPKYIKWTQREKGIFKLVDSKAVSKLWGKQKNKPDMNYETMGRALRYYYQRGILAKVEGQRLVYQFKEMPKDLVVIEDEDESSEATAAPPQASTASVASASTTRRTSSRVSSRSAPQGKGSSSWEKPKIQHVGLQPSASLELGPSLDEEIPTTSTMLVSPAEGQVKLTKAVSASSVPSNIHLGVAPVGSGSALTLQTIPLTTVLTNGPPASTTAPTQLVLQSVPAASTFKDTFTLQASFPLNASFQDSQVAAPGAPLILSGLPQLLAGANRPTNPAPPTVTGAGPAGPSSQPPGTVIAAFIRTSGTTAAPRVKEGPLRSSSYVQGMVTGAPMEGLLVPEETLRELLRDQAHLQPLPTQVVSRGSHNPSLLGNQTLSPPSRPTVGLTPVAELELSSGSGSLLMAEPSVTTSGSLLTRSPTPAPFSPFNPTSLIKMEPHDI
# Chain of ETV5 (P41161 whole entry): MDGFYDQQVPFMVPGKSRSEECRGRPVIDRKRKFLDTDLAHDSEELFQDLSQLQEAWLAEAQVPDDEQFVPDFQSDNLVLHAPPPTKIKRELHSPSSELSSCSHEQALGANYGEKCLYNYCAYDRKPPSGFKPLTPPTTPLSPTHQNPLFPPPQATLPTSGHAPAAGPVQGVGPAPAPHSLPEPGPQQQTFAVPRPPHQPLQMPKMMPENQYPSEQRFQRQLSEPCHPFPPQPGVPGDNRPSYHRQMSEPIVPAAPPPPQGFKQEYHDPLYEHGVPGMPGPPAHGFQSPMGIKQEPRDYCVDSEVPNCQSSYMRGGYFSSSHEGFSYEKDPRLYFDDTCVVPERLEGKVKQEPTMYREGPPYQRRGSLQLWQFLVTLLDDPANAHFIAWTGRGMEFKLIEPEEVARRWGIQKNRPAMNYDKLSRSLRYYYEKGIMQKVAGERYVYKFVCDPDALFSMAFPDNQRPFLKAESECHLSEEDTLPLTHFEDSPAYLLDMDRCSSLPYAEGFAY
sequence,measurement,setting,value
AAACTT,binding signal,[1],"1.3 fold enrichment (6-mer frequency, TF over GST control)"
same,binding signal,[2],"1.22 fold enrichment (6-mer frequency, TF over GST control)"
same,binding signal,[3],"1.37 fold enrichment (6-mer frequency, TF over GST control)"
same,binding signal,[4],"1.36 fold enrichment (6-mer frequency, TF over GST control)"
same,binding signal,[5],"1.26 fold enrichment (6-mer frequency, TF over GST control)"
same,binding signal,[6],"1.23 fold enrichment (6-mer frequency, TF over GST control)"
same,binding signal,[7],"1.28 fold enrichment (6-mer frequency, TF over GST control)"
same,binding signal,[8],"1.13 fold enrichment (6-mer frequency, TF over GST control)"
same,binding signal,[9],"1.21 fold enrichment (6-mer frequency, TF over GST control)"
same,binding signal,[10],"1.27 fold enrichment (6-mer frequency, TF over GST control)"
